Results published in PubChem BioAssay (NCI).
This is part of a sample that, as a whole, favours compounds with a hit. Of some 83,000 tested, about 20% had one in any assay.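 Compound tested at a single concentration for 48 hours in 96-well plates; a percent growth value below 10 was scored as active.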 A number with no mark means an inactive call. The source made the active and inactive calls.

Tests used:
Assay in all cases: NCI-60 one-dose screen, 48 h (100 = growth as untreated, 0 = no growth, -100 = all killed)
Settings in all cases: 10 µM unless noted
[1] = test system: SK-MEL-2 melanoma
[2] = test system: EKVX NSCLC
[3] = test system: SN12C renal
[4] = test system: UO-31 renal
[5] = test system: TK-10 renal
[6] = test system: ACHN renal
[7] = test system: CAKI-1 renal
[8] = test system: A498 renal
[9] = test system: CCRF-CEM leukemia
[10] = test system: MOLT-4 leukemia

Compound | growth [1] | growth [2] | growth [3] | growth [4] | growth [5] | growth [6] | growth [7] | growth [8] | growth [9] | growth [10]
CCc1ccccc1-n1c(-c2ccc(Cl)cc2)cc(-c2ccc(OC)cc2)c(C#N)c1=O | 91.5% | 96.1% | 99.4% | 81.5% | 136% | 114% | 99.8% | 110% | -41.4% (active) | 103%
O=C(NCCc1ccc(O)c(O)c1)C12CC3CC(CC(C3)C1)C2 | 66.7% | 111% | 96.7% | 66.2% | 90.3% | 90.7% | 51.5% | 101% | 23.7% | 72.9%
O=C(NC(Cc1nnc2n(Cc3ccccc3)c(=O)c3c4c(sc3n12)CCCC4)c1ccc(Cl)cc1)c1ccccc1 (stereo not drawn) | 95.7% | 94.6% | 92.4% | -5.74% (active) | 99% | 67.5% | 94.3% | 83.5% | 80.5% | 53.1%
Cc1ccc2nc(C)c(-c3nnc(SCc4ccc(C#N)cc4)o3)n2c1 | 101% | 83.8% | 92.9% | 67% | 120% | 88.4% | 85.3% | 72% | 117% | 101%
C=CC(=O)Nc1cccc(Oc2nccc(Nc3nnc(C4CC4)s3)n2)c1 | 108% | 104% | 87.4% | 72.4% | 104% | 97.7% | 92.3% | 101% | – | 75.7%
C=C1C(=O)O[C@H]2[C@H]1CC/C(COC(=O)C(=O)c1c[nH]c3ccc(OC)cc13)=C\CC[C@@]1(C)O[C@@H]21 | -60.9% (active) | -4.43% (active) | -48.5% (active) | -96.3% (active) | -56.7% (active) | -67.1% (active) | -56.9% (active) | -98.7% (active) | – | -28.2% (active)
CN(C)c1ccc(/C=C/C(=O)c2cccc(Nc3nc(Nc4ccccc4)nc(Nc4ccccc4)n3)c2)cc1 | 62.1% | 77.8% | 91.6% | 73.5% | 90.9% | 90.6% | 91.6% | 76.8% | – | 80.6%
CS(=O)(=O)c1ccc(Nc2nc(N[C@H]3CCCC[C@H]3N)nc3cc[nH]c(=O)c23)cc1 | -40% (active) | 13.5% | 3.77% (active) | 108% | 44.6% | 95.2% | 90.7% | 51.8% | 3.99% (active) | 3.74% (active)
Cc1ccc(-c2c(-c3ccccc3)c(=O)oc3ccc(C)cc23)cc1 | 134% | 96.9% | 91.9% | 79.9% | 118% | 90.6% | 81.1% | 97.9% | – | 76.3%
COC(=O)[C@H](CSC)N(C)C(=O)[C@@H]1CSSC[C@@H](NC(=O)c2nc3ccccc3cc2O)C(=O)NCC(=O)N1C | 61.3% | 82.8% | 66.5% | 71.9% | 88.4% | 88% | 104% | 102% | – | 23.8%
COc1cc(/C=C/C(=O)c2cccc(-n3cc(-c4ccccc4)[nH]c3=O)c2)ccc1O | 56.5% | 70.7% | 27.9% | 36.4% | 81.6% | 34.4% | 45.8% | 116% | – | 6.81% (active)
COc1cc(C(=O)/C=C/c2c(C(F)(F)F)nc3sccn23)cc(OC)c1OC | 12.2% | 10.6% | 20.2% | -29.6% (active) | 21.9% | -69.4% (active) | -16.5% (active) | 61.4% | -9.49% (active) | 0.936% (active)
CC(C)=C[C@@H]1c2c(c3ccccc3n(C)c2=O)O[C@H]2c3c(c4ccccc4n(C)c3=O)OC(C)(C)[C@@H]12 | 66.4% | 90.9% | 115% | 63.1% | 123% | 70.4% | 87.7% | 102% | 46.6% | 39.5%
CC(C)C(=O)Nc1n[nH]c2cc(-c3cccc(NS(=O)(=O)C4CC4)c3)ccc12 | 78% | 71.7% | 77.7% | 56.7% | 94.9% | 70% | 71.2% | 100% | 72.4% | 57.8%
Cc1cc(=O)[nH]c(N=Nc2c(O)[nH]c3ccccc23)n1 | 103% | 111% | 102% | 84.9% | 112% | 101% | 96.1% | 127% | 94.6% | 109%
CCOP(=O)(OCC)C1CP(=O)(c2ccccc2)CC(C)=C1Cl (stereo not drawn) | 102% | 107% | 96% | 68.1% | 77.1% | 109% | 108% | 111% | -90.6% (active) | 93%
COc1ccc(N=Nc2ccc(O)c(=O)cc2)cc1 | 19.7% | 4.69% (active) | 6.7% (active) | 1.08% (active) | 44.3% | 4.83% (active) | 11.1% | 82.4% | 15.8% | -18.4% (active)
CN1CCN(CC(=O)Nc2nc(-c3cccc(NS(=O)(=O)c4cccc5c(N(C)C)cccc45)c3)cs2)CC1 | 94.3% | 66.4% | 69.7% | 58.3% | 100% | 82.3% | 67.9% | 96.8% | – | 46.2%
CC(C)CC(NC(=O)CN(Cc1ccccc1)S(C)(=O)=O)C(=O)O (stereo not drawn) | 125% | 97.9% | 108% | 96.7% | 93.9% | 102% | 62.2% | 95.3% | 98.2% | 94.7%
CCCCCCCCCCCC(c1ccccc1)[N+](C)(C)C (stereo not drawn) | -19.8% (active) | 42.7% | 9.01% (active) | 80.8% | 1.24% (active) | 81.9% | 102% | 55.4% | 16.1% | 5.29% (active)
Cc1ccc(Cl)cc1NC(=O)c1cc2ccccc2cc1O | -12.3% (active) | 4.4% (active) | -21.8% (active) | -8.04% (active) | -1.32% (active) | -15% (active) | -16.8% (active) | -31.4% (active) | -22.3% (active) | -37.4% (active)

Compound | growth [1] | growth [2] | growth [3] | growth [4] | growth [5] | growth [6] | growth [7] | growth [8] | growth [9] | growth [10]
COc1ccc(NC(=O)CSc2nc(C)c(C(C)=O)n2-c2ccc(Cl)cc2)cc1 | 102% | 95.5% | 92.5% | 102% | 125% | 99% | 97.8% | 75.6% | 108% | 91%
CCN(CC)CCn1nc2c3c(cccc3c1=O)-c1ccccc1-2 | 32.8% | 40.7% | 15.5% | 6.26% (active) | 26.4% | -41.7% (active) | 18.1% | 24.3% | – | 4.13% (active)
N#C/C(=C\c1ccc2c(c1)OCO2)n1nnc2cc(F)c(F)cc21 | 78.7% | 82.7% | 68.3% | 61.3% | 101% | 65.1% | 50.7% | 44.9% | – | 63.9%
CC/C=C/C/C=C/C/C=C/C/C=C/C/C=C/C/C=C/CCC(=O)Nc1ccn([C@@H]2O[C@H](CO)[C@@H](O)C2(F)F)c(=O)n1 | 83.1% | 70% | -2.1% (active) | 3.26% (active) | 67.9% | 6.15% (active) | 12.4% | 16.6% | – | 1.85% (active)
NNC(=O)c1nc(N)n(-c2ccc(S(N)(=O)=O)cc2)n1 | 107% | 98.2% | 97.6% | 76.2% | 104% | 100% | 88% | 103% | – | 105%
Cc1ccc(-n2c(-c3ccccc3)c(-c3ccccc3)c3c(SCC(=O)n4[nH]c(N)cc4=O)ncnc32)cc1 | 108% | 87.2% | 99.2% | 71.9% | 104% | 91.2% | 88.4% | 114% | – | 87.3%
CC/C=C\C[C@H](O)C/C=C1/C(=O)C=C[C@@H]1C/C=C\CCCC(=O)OC | -2.28% (active) | 35.5% | -7.19% (active) | -75.1% (active) | -1.5% (active) | -57.5% (active) | -15.6% (active) | 103% | – | -6.76% (active)
N=C1C(c2nc(-c3ccc(Br)cc3)cs2)=C(O)CN1CC1CCCO1 (stereo not drawn) | 89.8% | 98.7% | 111% | 20.8% | 135% | 88% | 90.4% | 96.4% | – | 70.3%
CC1O[C@@H](OC2[C@H](OC(=O)/C=C/c3ccc(O)c(O)c3)C(COC3O[C@H](C)C(O)C(O)[C@@H]3O)O[C@@H](OCCc3ccc(O)c(O)c3)[C@H]2O)[C@@H](O)C(O)[C@H]1O (stereo partly drawn) | 99.6% | 91.2% | 106% | 89.9% | 100% | 103% | 97.3% | 107% | – | 99.1%
COc1cc(/C=C/C(=O)c2c(C)nc3ccccc3c2C)ccc1OCCCN1CCN(C(=O)c2ccco2)CC1 | 59.3% | 81.7% | 92.5% | 66.7% | 110% | 80.6% | 74.8% | 59.4% | – | 60.6%
CC1=CN2C(=O)C3C4=C(CCCC4)SC3N=C2CN1c1c(C)cccc1C (stereo not drawn) | 116% | 81% | 99.6% | 90.7% | 100% | 96.2% | 81.1% | 92% | – | 77%
Cc1ccc(C(=O)C2=C(O)C(=O)N(Cc3cccnc3)C2c2ccccc2F)o1 (stereo not drawn) | 92.1% | 97.7% | 95.7% | 93.3% | 104% | 98.5% | 105% | 95% | – | 90.3%
CC1CC2Oc3ccc(Cl)cc3C(=O)N2O1 (stereo not drawn) | 98.6% | 109% | 105% | 92.9% | 96.8% | 102% | 97.1% | 86.9% | – | 105%
Cn1c(-c2c(N)n(Cc3cccnc3)c3nc(C#N)c(C#N)nc23)nc2ccccc21 | 107% | 87.1% | 106% | 31.5% | 55.5% | 85.8% | 92.1% | 98.9% | – | 74.1%
COc1ccccc1NC(=O)N/C(N)=N/c1nc2ccccc2s1 | 48.6% | 53.2% | 37.1% | 52.9% | 59.3% | 42.2% | 36.4% | -10.5% (active) | – | 15.4%
CC/C=C\CCC/C=C1/C(=O)C=C[C@@H]1C/C=C\CCCC(=O)O | 89.4% | 103% | 48.4% | 70.8% | 114% | 42.9% | 60.1% | 103% | – | 6.84% (active)
O=C1CCc2c(sc3[nH]c(=S)n(-c4ccc(OC(F)(F)F)cc4)c(=O)c23)C1 | 58.5% | 56.7% | 31.4% | 44.4% | 104% | 80.3% | 83.6% | 107% | – | 47.3%
COc1ccc(-c2nc(SC(C)C)nc(NNC(N)=S)c2C#N)cc1 | 48.7% | 65.7% | 55.1% | 64.3% | 72.9% | 72.1% | 42.3% | 50.2% | – | 32.1%
CCOC(=O)c1c2ncccc2n2c(=O)n(-c3ccccc3C)nnc12 | 107% | 74% | 105% | 73.4% | 146% | 92.2% | 91.7% | 127% | – | 61.2%
O=C1CC(N2C(=O)/C(=C/C(Cl)=C\c3ccc([N+](=O)[O-])cc3)SC2=S)C(=O)N1c1ccc(O)cc1 (stereo not drawn) | -9.67% (active) | -2.89% (active) | -8.4% (active) | -75.2% (active) | -1.39% (active) | -71.4% (active) | 7.93% (active) | -26.8% (active) | – | 2.92% (active)
CC1(C)CC[C@]2(C(=O)N3CCOCC3)CC[C@]3(C)C(=CC[C@@H]4[C@@]5(C)CC[C@H](OC(=O)c6cccnc6)C(C)(C)[C@@H]5CC[C@]43C)[C@@H]2C1 | 84.4% | 88.2% | 74.4% | 62.9% | 83% | 45.3% | 40.1% | 70.3% | – | 49%
